Experiment [1] is described as follows: NCI Yeast Anticancer Drug Screen. Data for the rad50 strain (AID 155).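 Also: 0% = growth of vehicle-only cultures of the same strain.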 The following applies: S. cerevisiae rad50 strain growth inhibition, active compounds read high. The procedure, abridged: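 Vehicle-treated cultures provide the reference for the growth inhibition reported for compound-exposed, repair-deficient yeast.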
The nature of experiment [2]: NCI Yeast Anticancer Drug Screen. Data for the mec2-1 strain (AID 157). The settings on record: S. cerevisiae mec2-1 strain, active compounds read high. The procedure, abridged: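 Cells of the genetically defined mec2-1 yeast strain are incubated with test compound. Inhibition of growth is calculated against vehicle-treated controls.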
Experiment [3] can be described thus: NCI Yeast Anticancer Drug Screen. Data for the sgs1 mgt1 strain (AID 161).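 Also: 0% = growth of cultures given vehicle only.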 The settings on record: S. cerevisiae sgs1 mgt1 strain, active compounds read high. The procedure, abridged: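 Mutant yeast exposed to compound; growth scored against vehicle-only wells.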
Experiment [4] can be described thus: NCI Yeast Anticancer Drug Screen. Data for the cln2 rad14 strain (AID 165).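 Also: 0% = growth equal to vehicle treated cultures.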 The settings on record: S. cerevisiae cln2 rad14 strain, active compounds read high. The procedure, abridged:
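The screen exposed genetically defined yeast (cln2 rad14) to test compounds and scored growth inhibition relative to vehicle-treated controls.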

Experiment [5] is described as follows: NCI Yeast Anticancer Drug Screen. Data for the bub3 strain (AID 167). The settings on record: S. cerevisiae bub3 mutant strain, active compounds read high. The procedure, abridged:
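Mutant yeast screening strain plus compound; vehicle-treated cultures serve as the 0% inhibition reference.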

Experiment [6] in a line: NCI Yeast Anticancer Drug Screen. Data for the mlh1 rad18 strain (AID 175). The following applies: S. cerevisiae mlh1 rad18 strain growth inhibition, active compounds read high. In outline:
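Compound-treated yeast growth, normalised to vehicle controls. Strain bears defined DNA repair mutations.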

[7] abbreviates: at 5.0 µM (retest, dose inferred, filed as 0.5).
The mark [8] stands for this setting: at 50.0 µM (retest, dose inferred, filed as 5.0).

We go through 9 compounds from PubChem BioAssay (NCI).

About 79,000 compounds went through this panel and 15% of them were active in at least one assay; those are over-represented in the sample as a whole. Unmarked numbers belong to inactive results. Activity calls are given as the source filed them. Rule as the data show it: active = growth inhibition above about 70%; inactive = the rest.

For `O=C(c1ccc(OCC(O)CN2CCN(c3ccccc3)CC2)cc1)c1cc2ccccc2c2ccccc12` (configuration not stated), the growth inhibition in experiment [1] (setting [7]) is 13%; in experiment [1] (setting [8]), 85% (active); in experiment [1] (at 50.0 µM), 61%; in experiment [2] (setting [7]), 12%; in experiment [2] (setting [8]) it was 78% (active); in experiment [2] (at 50.0 µM) it was 82.8% (active). Also, the growth inhibition in experiment [3] (setting [7]) is 17%; in experiment [3] (setting [8]) it was 49%; in experiment [3] (at 50.0 µM), 44.6%; in experiment [4] (setting [7]), 3%; in experiment [4] (setting [8]) it was 80% (active); in experiment [4] (at 50.0 µM) it was 91.5% (active). Also, the growth inhibition in experiment [5] (setting [7]) is 10%; in experiment [5] (setting [8]), 91% (active); in experiment [5] (at 50.0 µM), 89.3% (active); in experiment [6] (setting [7]), 9%; in experiment [6] (setting [8]), 87% (active); in experiment [6] (at 50.0 µM), 96.2% (active).
`COC(=O)c1c(C)cccc1C1CN=NC12Cc1ccccc1C2=O` (configuration not stated): the growth inhibition was 24% in experiment [1] (setting [7]); 32% in experiment [1] (setting [8]); 3.9% in experiment [1] (at 50.0 µM); 16% in experiment [2] (setting [7]); 12% in experiment [2] (setting [8]); 6.25% in experiment [2] (at 50.0 µM). Further, the growth inhibition is 23% in experiment [3] (setting [7]); 38% in experiment [3] (setting [8]); 32.9% in experiment [3] (at 50.0 µM); 24% in experiment [4] (setting [7]); 16% in experiment [4] (setting [8]); 30.8% in experiment [4] (at 50.0 µM). Moreover, the growth inhibition in experiment [5] (setting [7]) is 25%; in experiment [5] (setting [8]) it was 30%; in experiment [5] (at 50.0 µM), 19.6%; in experiment [6] (setting [7]), 23%; in experiment [6] (setting [8]), 29%; in experiment [6] (at 50.0 µM), -32.9%.
Consider `O=C(CC(c1ccccc1)N1CCCCC1)OC1c2ccccc2-c2ccccc21` (configuration not stated), for which the growth inhibition was -2% in experiment [1] (setting [7]); 28% in experiment [1] (setting [8]); 70.1% (active) in experiment [1] (at 50.0 µM); 17% in experiment [2] (setting [7]); 43% in experiment [2] (setting [8]); 9.35% in experiment [2] (at 50.0 µM). Moreover, the growth inhibition in experiment [3] (setting [7]) was 30%; in experiment [3] (setting [8]) it was 54%; in experiment [3] (at 50.0 µM) it was 55.8%; in experiment [4] (setting [7]) it was 0%; in experiment [4] (setting [8]), 23%; in experiment [4] (at 50.0 µM) it was 54.1%. Also, the growth inhibition in experiment [5] (setting [7]) was -1%; in experiment [5] (setting [8]), 24%; in experiment [5] (at 50.0 µM) it was 70%; in experiment [6] (setting [7]) it was 35%; in experiment [6] (setting [8]) it was 56%; in experiment [6] (at 50.0 µM), 55.8%.
`CN1C(=O)CCCCCCCCCCSc2ccccc21`: the growth inhibition in experiment [1] (setting [7]) was 7%; in experiment [1] (setting [8]), 97% (active); in experiment [1] (at 50.0 µM), 99% (active); in experiment [2] (setting [7]), 8%; in experiment [2] (setting [8]), 99% (active); in experiment [2] (at 50.0 µM), 99% (active). Further, the growth inhibition in experiment [3] (setting [7]) is 4%; in experiment [3] (setting [8]), 97% (active); in experiment [3] (at 50.0 µM), 99.2% (active); in experiment [4] (setting [7]), 7%; in experiment [4] (setting [8]), 99% (active); in experiment [4] (at 50.0 µM), 96.7% (active). Also, the growth inhibition is 16% in experiment [5] (setting [7]); 98% (active) in experiment [5] (setting [8]); 98.3% (active) in experiment [5] (at 50.0 µM); 6% in experiment [6] (setting [7]); 98% (active) in experiment [6] (setting [8]); 98.8% (active) in experiment [6] (at 50.0 µM).
As for `Cc1cc(NS(=O)(=O)c2ccc(N)cc2)no1.[Ag]`, the growth inhibition in experiment [1] (setting [7]) was 99% (active); in experiment [1] (setting [8]), 99% (active); in experiment [1] (at 50.0 µM) it was 99.4% (active); in experiment [2] (setting [7]), 100% (active); in experiment [2] (setting [8]), 99% (active); in experiment [2] (at 50.0 µM), 99.7% (active). For the same compound, the growth inhibition was 99% (active) in experiment [3] (setting [7]); 100% (active) in experiment [3] (setting [8]); 99.7% (active) in experiment [3] (at 50.0 µM); 99% (active) in experiment [4] (setting [7]); 99% (active) in experiment [4] (setting [8]); 99.5% (active) in experiment [4] (at 50.0 µM). Further, the growth inhibition in experiment [5] (setting [7]) is 99% (active); in experiment [5] (setting [8]) it was 99% (active); in experiment [5] (at 50.0 µM), 99.7% (active); in experiment [6] (setting [7]), 99% (active); in experiment [6] (setting [8]), 99% (active); in experiment [6] (at 50.0 µM), 99.5% (active).
`O=C(O)CN1CCNCCN(CC(=O)O)CCNCC1`: the growth inhibition in experiment [1] (setting [7]) was 66%; in experiment [1] (setting [8]) it was 94% (active); in experiment [1] (at 50.0 µM) it was 50.7%; in experiment [2] (setting [7]), 59%; in experiment [2] (setting [8]), 93% (active); in experiment [2] (at 50.0 µM), 76.1% (active). Further, the growth inhibition in experiment [3] (setting [7]) was 56%; in experiment [3] (setting [8]) it was 94% (active); in experiment [3] (at 50.0 µM) it was 69.8%; in experiment [4] (setting [7]), 25%; in experiment [4] (setting [8]) it was 85% (active); in experiment [4] (at 50.0 µM) it was 54.8%. The growth inhibition in experiment [5] (setting [7]) is 60%; in experiment [5] (setting [8]) it was 95% (active); in experiment [5] (at 50.0 µM), 56.2%; in experiment [6] (setting [7]), 66%; in experiment [6] (setting [8]), 94% (active); in experiment [6] (at 50.0 µM) it was 56%.
For the compound `c1ccc(C2=NCCC(c3ccccc3)S2)cc1` (configuration not stated), the growth inhibition in experiment [1] (setting [7]) is -2%; in experiment [1] (setting [8]), 5%; in experiment [1] (at 50.0 µM), -2.55%; in experiment [2] (setting [7]), -4%; in experiment [2] (setting [8]), 3%; in experiment [2] (at 50.0 µM) it was -4.1%. The growth inhibition in experiment [3] (setting [7]) is -3%; in experiment [3] (setting [8]) it was 4%; in experiment [3] (at 50.0 µM) it was 55.5%; in experiment [4] (setting [7]) it was -19%; in experiment [4] (setting [8]) it was -4%; in experiment [4] (at 50.0 µM), -41.5%. For the same compound, the growth inhibition in experiment [5] (setting [7]) was 2%; in experiment [5] (setting [8]), 0%; in experiment [5] (at 50.0 µM), 68.1%; in experiment [6] (setting [7]), 0%; in experiment [6] (setting [8]) it was 8%; in experiment [6] (at 50.0 µM), 21.9%.
As for `CC(=O)/C=N/Nc1ccccc1`, the growth inhibition is 15% in experiment [1] (setting [7]); 20% in experiment [1] (setting [8]); 42.1% in experiment [1] (at 50.0 µM); 3% in experiment [2] (setting [7]); 7% in experiment [2] (setting [8]); 3.5% in experiment [2] (at 50.0 µM). Besides, the growth inhibition in experiment [3] (setting [7]) was -9%; in experiment [3] (setting [8]) it was 11%; in experiment [3] (at 50.0 µM) it was 33%; in experiment [4] (setting [7]) it was 0%; in experiment [4] (setting [8]), -8%; in experiment [4] (at 50.0 µM), -9.5%. Besides, the growth inhibition in experiment [5] (setting [7]) was -1%; in experiment [5] (setting [8]) it was 3%; in experiment [5] (at 50.0 µM) it was 7.2%; in experiment [6] (setting [7]), 14%; in experiment [6] (setting [8]), 32%; in experiment [6] (at 50.0 µM) it was 58.6%.
Turning to `N#Cc1c(-c2ccc(Cl)c(Cl)c2)c(-c2ccc(Cl)c(Cl)c2)nn(CC(=O)O)c1=O`, the growth inhibition in experiment [1] (setting [7]) is -2%; in experiment [1] (setting [8]), 98% (active); in experiment [1] (at 50.0 µM) it was 38.1%; in experiment [2] (setting [7]), -2%; in experiment [2] (setting [8]) it was 100% (active); in experiment [2] (at 50.0 µM) it was 46.6%. Besides, the growth inhibition in experiment [3] (setting [7]) is 2%; in experiment [3] (setting [8]), 98% (active); in experiment [3] (at 50.0 µM), 50.7%; in experiment [4] (setting [7]), -3%; in experiment [4] (setting [8]), 99% (active); in experiment [4] (at 50.0 µM) it was 14.3%. The growth inhibition is -3% in experiment [5] (setting [7]); 99% (active) in experiment [5] (setting [8]); 34.2% in experiment [5] (at 50.0 µM); 0% in experiment [6] (setting [7]); 99% (active) in experiment [6] (setting [8]); 69.1% in experiment [6] (at 50.0 µM).
